Where a name gives a salt, the structure may show the parent alone.

For the assay, the system named is Ruminococcus gnavus DSM 108212. In words: growth (OD595) fold change vs plate DMSO controls (fold change (ratio)); higher = more growth. Particulars: incubation time: 27 h, anaerobic, 37 °C. Put shortly: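 Each value is the mean of 2 biological replicates, and fold changes above 1.5 were set to NA. The underlying readings were taken at 595 nm from shaken anaerobic mGAM cultures in 96-well plates after 27 h at 37 °C. They were blank-subtracted, corrected for compound background using 20 µM compound solutions in water, and converted to OD with a calibration factor of 5. Growth is the fold change relative to the median of the plate DMSO controls.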
For the molecule `CC(N)(Cc1ccc(O)c(O)c1)C(=O)O` (stereo unspecified) [(L) Methyldopa] (20 µM), the growth amounted to 0.89.

`CN[C@@H]1[C@H](O[C@H]2[C@H](O[C@H]3[C@H](O)[C@@H](O)[C@H](N=C(N)N)[C@@H](O)[C@@H]3N=C(N)N)O[C@@H](C)[C@]2(O)C=O)O[C@@H](CO)[C@H](O)[C@H]1O` [Streptomycin sulfate] (20 µM): the growth is 1.15.

In the case of `CCOC(=O)c1ccc(OC(=O)CCCCCNC(=N)N)cc1` [Gabexate mesilate] (20 µM), the growth was found to be 1.02.

On to `NS(=O)(=O)c1cc(C(=O)O)c(NCc2ccco2)cc1Cl` [Furosemide] (20 µM), for which the growth was 1.22.

Consider `CC(C)(Oc1ccc(Cl)cc1)C(=O)O` [Clofibric acid] (20 µM), for which the growth was determined as 0.96.

Regarding `Cc1ccc(C(C)NC(=O)[C@@H](NC(=O)OC(C)C)C(C)C)cc1` (stereo partly specified) (20 µM), the growth was 0.999.

Turning to `COC(c1ccccc1)(c1ccccc1)[C@H](Oc1nc(C)cc(C)n1)C(=O)O` [Ambrisentan] (20 µM), the growth amounted to 1.04.

In the case of `CN1CCN(CCCN2c3ccccc3Sc3ccc(C(F)(F)F)cc32)CC1` [Trifluoperazine dihydrochloride] (20 µM), the growth came out at 0.968.

In the case of `C[N+](C)(CCOc1ccccc1)Cc1ccccc1.O=C([O-])c1cc2ccccc2cc1O` [Bephenium hydroxynaphthoate] (20 µM), the growth is 0.995.

With `c1ccc2cc3c(ccc4ccccc43)cc2c1` [Benz[a]anthracene] (20 µM), the growth was found to be 0.97.

Take `C[C@H]1C[C@H]2[C@@H]3CCC4=CC(=O)C=C[C@]4(C)[C@@]3(F)[C@@H](O)C[C@]2(C)[C@@]1(O)C(=O)CO` [Betamethasone] (20 µM): the growth worked out at 1.11.

The values are drawn from the supplement of paper PMC12494721.
